# Measured values as given in PubChem BioAssay AID743088 (The Scripps Research Institute Molecular Screening Center, 2013).
# Unmarked numbers belong to inactive results.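 Rule for the calls: active = binding inhibited by at least 50%, or stimulated by at least 50%, shown as inhibition of -50% or lower; inactive = the rest.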
# System: Rolipram
# Assay: off-target binding across receptor panel, profiling panel, selectivity assay for AVPR1a antagonist project, biochemical, Panlabs HitProfilingScreen (AID 743088)
# Conditions: Panlabs radioligand binding panel, 30 targets, at 10 µM, stronger effect = higher value
structure (smiles),measurement,value
O=C(C1CCN(c2ccc(Cl)cn2)CC1)N(CC1CC1)c1ccc(Cl)cc1,inhibition of binding,-3%
